For 14 molecules, growth results are on record in PubChem BioAssay (NCI).

Test systems include NCI-H23 lung; NCI-H226 lung; NCI-H322M lung; HOP-62 NSCLC; NCI-H460 lung; HOP-92 NSCLC; NCI-H522 lung; A549/ATCC NSCLC; 786-0 renal; COLO 205 colon.
Common to all, as to assay: NCI-60 one-dose screen, 48 h (100 = growth as untreated, 0 = no growth, -100 = all killed)
Settings in all cases: 10 µM unless noted

The panel holds about 83,000 compounds, 20% with a hit somewhere; the sample as a whole holds those more often.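 A percent growth of 40 corresponds to 60% growth inhibition; 0 means no net growth; -100 means all cells died. Active threshold: below 10.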 A number with no mark means an inactive call. The source made the active and inactive calls.

For `C#CC[C@@H]1C[C@]2(C)[C@H]3CC[C@@H]4[C@H]5C(C(=C)C)CC[C@]5(C(=O)NCCCCCCCCN)CC[C@@]4(C)[C@]3(C)CC[C@H]2C(C)(C)[C@H]1OC(C)=O` (stereo not given in full), the growth was 97.3% with NCI-H23 lung; 95.6% in the experiment with NCI-H226 lung; 101% in the experiment on NCI-H322M lung; 103% in the experiment on HOP-62 NSCLC; 16.3% with NCI-H460 lung; 70.6% in the experiment with HOP-92 NSCLC. In addition, the growth in the experiment on NCI-H522 lung is 88.1%; with A549/ATCC NSCLC, 93.3%; with 786-0 renal, 85.1%; in the experiment on COLO 205 colon, 86%.
For `COc1ccc2[nH]cc(C(c3ccc(Cl)cc3)N3CCCC3)c2c1` (stereo not given), the growth in the experiment on NCI-H23 lung is 93.2%; with NCI-H226 lung, 98.2%; with NCI-H322M lung, 94.3%; in the experiment on HOP-62 NSCLC, 97.6%; in the experiment with NCI-H460 lung, 101%; in the experiment on HOP-92 NSCLC, 79.2%. In addition, the growth in the experiment with NCI-H522 lung was 82.1%; with A549/ATCC NSCLC it was 98.8%; in the experiment with 786-0 renal it was 102%; in the experiment on COLO 205 colon it was 114%.
Take `COc1ccc(-c2[nH]nc(N)c2-c2cc(OC)c(OC)c(OC)c2)cc1`: the growth in the experiment with NCI-H23 lung was 17.4%; with NCI-H226 lung, 68.3%; in the experiment with NCI-H322M lung, 7.95% (active); in the experiment on HOP-62 NSCLC it was 22%; in the experiment on NCI-H460 lung, 7.6% (active); with HOP-92 NSCLC, 31.3%. The growth is -32% (active) in the experiment with NCI-H522 lung, 19.3% in the experiment on A549/ATCC NSCLC, 24% in the experiment on 786-0 renal and -61.6% (active) in the experiment with COLO 205 colon.
With `CCCCNCCC(O)c1cc2ccc(C(F)(F)F)cc2c2cc(C(F)(F)F)ccc12` (stereo not given), the growth was -75.3% (active) in the experiment with NCI-H23 lung; -70.7% (active) in the experiment with NCI-H226 lung; -37.6% (active) with NCI-H322M lung; -91.3% (active) in the experiment with HOP-62 NSCLC; -74.5% (active) in the experiment with NCI-H460 lung; -80.6% (active) in the experiment with HOP-92 NSCLC. Further, the growth in the experiment with NCI-H522 lung was -83% (active); in the experiment with A549/ATCC NSCLC, -87.5% (active); in the experiment on 786-0 renal it was -85.3% (active); in the experiment on COLO 205 colon, -88.6% (active).
Turning to `CCNS(=O)(=O)c1ccc(C)cc1`, the growth with NCI-H23 lung is 100%; in the experiment with NCI-H226 lung, 103%; in the experiment on NCI-H322M lung, 102%; in the experiment with HOP-62 NSCLC, 100%; in the experiment on NCI-H460 lung, 101%; in the experiment on HOP-92 NSCLC, 69.7%. Further, the growth in the experiment with NCI-H522 lung is 114%; with A549/ATCC NSCLC, 95.8%; with 786-0 renal it was 110%; with COLO 205 colon it was 113%.
As to `O=C(C=P(c1ccccc1)(c1ccccc1)c1ccccc1)CCl`, the growth with NCI-H23 lung is -23.2% (active); with NCI-H226 lung it was -70.7% (active); with NCI-H322M lung it was 10.3%; in the experiment on HOP-62 NSCLC, 13.9%; in the experiment on NCI-H460 lung it was -11.9% (active); with HOP-92 NSCLC, -51.7% (active). Besides, the growth in the experiment on NCI-H522 lung was -77.7% (active); in the experiment on A549/ATCC NSCLC, 23.1%; in the experiment on 786-0 renal, -75.8% (active); with COLO 205 colon, -53.9% (active).
For the molecule `CC(=O)N[C@@H](CCC(N)=O)C(=O)O`, the growth in the experiment with NCI-H23 lung was 92.6%; with NCI-H226 lung it was 87.9%; with NCI-H322M lung it was 111%; in the experiment with HOP-62 NSCLC it was 102%; with NCI-H460 lung, 105%; in the experiment with HOP-92 NSCLC, 61.3%. Besides, the growth in the experiment with NCI-H522 lung is 103%; in the experiment with A549/ATCC NSCLC, 88.2%; in the experiment with 786-0 renal it was 82.6%; with COLO 205 colon, 124%.
On to `CCc1ccc(-c2ccc(NC3CCCCCC3)nn2)cc1S(N)(=O)=O`, for which the growth is 106% in the experiment on NCI-H23 lung; 104% in the experiment with NCI-H226 lung; 110% in the experiment on NCI-H322M lung; 120% with HOP-62 NSCLC; 104% in the experiment with NCI-H460 lung; 94.2% in the experiment with HOP-92 NSCLC. Also, the growth in the experiment with NCI-H522 lung is 87.7%; in the experiment on A549/ATCC NSCLC it was 98.2%; in the experiment with 786-0 renal, 103%; in the experiment with COLO 205 colon it was 115%.
Regarding `Cc1c(-c2ccc(-c3ccccc3F)cc2)nc2ccc(F)cc2c1C(=O)O`, the growth is 54.6% in the experiment on NCI-H23 lung; 65.4% in the experiment with NCI-H226 lung; 44.5% with NCI-H322M lung; 49.3% in the experiment on HOP-62 NSCLC; 10.6% in the experiment with NCI-H460 lung; 42.5% in the experiment on HOP-92 NSCLC. Further, the growth in the experiment on NCI-H522 lung was 34.3%; with A549/ATCC NSCLC it was 34.7%; in the experiment on 786-0 renal, 23%; in the experiment on COLO 205 colon, 49.2%.
Consider `Cc1ccc(S(=O)(=O)NC(CCC(=O)Nc2ccc(Cl)cc2)C(=O)Nc2ccc(Cl)cc2)cc1` (stereo not given), for which the growth in the experiment with NCI-H23 lung was 38.8%; in the experiment with NCI-H226 lung, 57.9%; in the experiment on NCI-H322M lung, 40%; in the experiment with HOP-62 NSCLC, 14.5%; with NCI-H460 lung it was 7.89% (active); with HOP-92 NSCLC, -20.4% (active). The growth in the experiment with NCI-H522 lung was -29.7% (active); in the experiment with A549/ATCC NSCLC, 27.6%; in the experiment with 786-0 renal it was 16.9%; in the experiment with COLO 205 colon, 52.7%.
In the case of `Cc1ccc(CSCc2ccc(C(=O)NC3CC3)o2)cc1`, the growth in the experiment with NCI-H23 lung is 82%; with NCI-H226 lung, 105%; in the experiment with NCI-H322M lung it was 80.8%; in the experiment with HOP-62 NSCLC it was 109%; with NCI-H460 lung, 52.2%; in the experiment on HOP-92 NSCLC it was 75.2%. In addition, the growth in the experiment on NCI-H522 lung was 43.5%; in the experiment on A549/ATCC NSCLC it was 45.3%; in the experiment on 786-0 renal, 91.6%; in the experiment with COLO 205 colon, 63.7%.
Consider `CCNC(=S)N(Cc1ccccc1)Cc1ccccc1`, for which the growth with NCI-H23 lung was 110%; in the experiment with NCI-H226 lung, 114%; with NCI-H322M lung, 104%; in the experiment on HOP-62 NSCLC it was 94.5%; in the experiment on NCI-H460 lung, 131%; in the experiment on HOP-92 NSCLC, 76.7%. In addition, the growth with NCI-H522 lung is 88.1%; with A549/ATCC NSCLC, 98.4%; with 786-0 renal, 107%; in the experiment on COLO 205 colon, 132%.
As for `O=C(Nc1ccc2ncnc(Nc3ccc(F)c(Cl)c3)c2c1)c1cccs1`, the growth is 81.6% in the experiment on NCI-H23 lung; 58.1% in the experiment on NCI-H226 lung; 19.3% in the experiment with NCI-H322M lung; 72.7% in the experiment on HOP-62 NSCLC; 39.6% in the experiment with NCI-H460 lung; 38% in the experiment with HOP-92 NSCLC. For the same molecule, the growth in the experiment on NCI-H522 lung was 31.4%; in the experiment with A549/ATCC NSCLC, 43.3%; in the experiment with 786-0 renal, 14.8%; with COLO 205 colon, 106%.
Turning to `COc1cc(-c2n/c(=C\c3c(O)[nH]c4cc(Cl)ccc34)cc3c2=Nc2ccccc2-3)cc(OC)c1OC`, the growth in the experiment with NCI-H23 lung was 45.2%; in the experiment with NCI-H226 lung it was 89.9%; in the experiment on NCI-H322M lung, 62.3%; with HOP-62 NSCLC, 23.3%; in the experiment on NCI-H460 lung it was 59.7%; with HOP-92 NSCLC, 27.2%. Besides, the growth is 54.6% in the experiment with NCI-H522 lung, 59.5% in the experiment with A549/ATCC NSCLC, 34.5% in the experiment on 786-0 renal and 58.6% with COLO 205 colon.
